APOBEC3A inh: blocks human APOBEC3A ssDNA deamination | P31941 | recombinant A3A, FAM/TAMRA ssDNA deamination fluorescence | inhibition, % at 20 µM | 330,000 tested, 0.41% active;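 active means at least 40% inhibition at 20 µM here, with at most 30% in a related deaminase screen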;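 further: plate controls were A3A with DMSO for no effect and wells lacking A3A enzyme for full effect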
Target sequence (P31941 whole entry, looked up): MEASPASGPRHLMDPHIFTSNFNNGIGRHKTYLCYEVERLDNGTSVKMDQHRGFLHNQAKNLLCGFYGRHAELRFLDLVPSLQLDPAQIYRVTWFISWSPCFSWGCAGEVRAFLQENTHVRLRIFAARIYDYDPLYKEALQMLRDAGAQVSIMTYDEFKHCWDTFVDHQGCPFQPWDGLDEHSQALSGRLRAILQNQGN
APOBEC3G inh: blocks human APOBEC3G single-stranded DNA deamination. Q9HC16. recombinant A3G, ssDNA deamination FAM/TAMRA fluorescence. inhibition, % at 20 µM. 330,000 tested, 0.28% active. AID 493012;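 active means inhibition of at least 40% at 20 µM, with no more than 30% in the related APOBEC3A deaminase screen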;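 further: plate controls were DMSO wells with A3G for no effect and wells lacking A3G enzyme for full effect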
ALR inh: human ALR oxidase inhibition via reduced H2O2 | purified ALR, DTT oxidation, H2O2 HRP-luminol luminescence | 290,000 tested, 3.8% active | inhibition, % (test concentration not listed) | AID 485317 | P55789;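 active means mean replicate inhibition above about 79%, with every replicate also reaching it, limit read from the data; inconclusive means only one of the two criteria met; inactive means mean below limit and not every replicate reaching it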
Target sequence (P55789 whole entry, looked up): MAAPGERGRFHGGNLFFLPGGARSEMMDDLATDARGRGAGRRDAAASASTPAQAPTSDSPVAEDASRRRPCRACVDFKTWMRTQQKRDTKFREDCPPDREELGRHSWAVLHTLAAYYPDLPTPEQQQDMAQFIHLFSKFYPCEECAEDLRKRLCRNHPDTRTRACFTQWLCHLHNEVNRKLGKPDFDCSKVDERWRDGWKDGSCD
rCAG RNA binder: binds r(CAG) RNA repeats. 370,000 tested, 1.3% active. AID 651821. inhibition, % at 3 µM. r(CAG) RNA repeat, TO-PRO-1 dye displacement fluorescence;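 active means inhibition above the plate cutoff, the mean of all test compounds on that plate plus 3 SD, cut at about 35% in these data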;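 further: 0% = DMSO alone and 100% = 100 µM mitoxantrone as full dye displacement; higher means more dye released from RNA so lower well fluorescence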
aDG glyco act: alpha-DG glycosylation activation; Pro5-aDG cells, alpha-DG glycosylation AlphaScreen (IIH6); 0% Pro5, 100% B10-LARGE cell signal; activation, % at 10 µM; 360,000 tested, 0.22% active; AID 624168;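 active means activation of at least 8% versus controls, or a plate z-score of at least 8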;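 further: Pro5 are CHO cells carrying HIG-tagged alpha-DG that lacks glycosylation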
PHOSPHO1 inh: PHOSPHO1 (human) inhibition. Q8TCT1. recombinant PHOSPHO1, absorbance phosphatase assay. inhibition, % at 13.3 µM. 290,000 tested, 1.1% active. AID 1565; in the data active means inhibition above about 60%
Target sequence (Q8TCT1 whole entry, looked up): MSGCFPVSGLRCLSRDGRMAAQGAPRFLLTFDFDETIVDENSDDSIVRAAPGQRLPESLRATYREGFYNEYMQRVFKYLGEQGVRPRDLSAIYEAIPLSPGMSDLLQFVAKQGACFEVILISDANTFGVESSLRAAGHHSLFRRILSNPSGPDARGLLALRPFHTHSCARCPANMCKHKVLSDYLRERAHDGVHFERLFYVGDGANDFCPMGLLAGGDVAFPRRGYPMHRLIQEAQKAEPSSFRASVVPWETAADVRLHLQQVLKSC
* hit, by the source's call; ? = inconclusive; · = not tested or not shown. In the library only some 5.4% were active in any assay of this set; here they are far more common.

SMILES	APOBEC3A inh	APOBEC3G inh	ALR inh	rCAG RNA binder	aDG glyco act	PHOSPHO1 inh
O=C(CCN1C(=O)/C(=C/c2ccc(F)cc2)SC1=S)NCCc1cnc[nH]1	-5.8	-6.4	98.0*	8.9	0.0	1.5
CCOc1ccc(N(CC(=O)NN=C2CCN(C)CC2)S(C)(=O)=O)cc1	-0.1	3.5	91.4*	0.7	-0.3	-9.7
CCc1ccc(NC2=CC(=O)C(=O)c3ccccc32)cc1	0.9	-2.8	·	7.0	5.4*	·
CCN1CCc2c(OCC(=O)Nc3ccc(C)cc3)cccc2C1=O	-6.3	-4.1	-2.5	-7.8	0.0	61.5*
Cc1[nH]c2ccccc2c1/C=N/NC(=O)CNC(=O)c1ccccc1	6.6	11.2	-13.7	5.3	0.2	31.8
CC(C)(C)c1nnc2sc(SCC(=O)N3CCCc4ccccc43)nn2c1=O	-5.5	-9.2	99.1*	-2.5	0.1	6.2
COc1ccc(N(CC(=O)Nc2ccc(C)c(C)c2)C2=NC3CS(=O)(=O)CC3S2)cc1 (centres undefined)	-3.2	-15.2	41.6	1.0	0.2	22.8
NC(=O)Cc1ccc(Nc2nnc(-c3ccc(O)cc3)c3ccccc23)cc1	-7.5	1.9	99.1*	2.5	-0.3	-3.9
O=C(NCc1ccco1)C1CCCN(S(=O)(=O)c2ccccc2[N+](=O)[O-])C1 (centres undefined)	·	·	·	1.1	·	·
CCCCCCn1c(=O)n2n(c1=O)[C@@H]1CN(S(=O)(=O)c3ccc(C)cc3)C[C@]1(O)[C@@H](OC(=O)NCC1CCCCC1)C2	·	·	·	6.5	0.0	·
COC(=O)[C@]12C[C@H](CC(=O)N3CCOCC3)C(=O)N(Cc3ccc(Cl)cc3Cl)C1=C[C@H](C1CCCC1)O[C@@H]2C	·	·	·	4.2	·	·
CCN(CC)CCn1c2c(c(SCC(=O)Nc3nc(C)cs3)nc1=O)CCC2	-0.3	-11.8	98.7*	-4.8	0.4	·
COc1ccc(Cn2ccc3ccc(-c4ccc5ccn(Cc6cccc(F)c6)c5c4)cc32)cc1	·	·	·	21.2	·	·
Cn1cc(SCC(=O)Nc2ccc3c(c2)OCO3)c2ccccc21	-6.6	-12.1	-3.9	2.9	0.1	72.3*
C/C(=N/NC(=O)CSc1nc2ccccc2s1)c1ccncc1	-3.1	-6.2	5.8	-3.9	0.1	45.0
CCOC(=O)C1CCN(c2c(NCCN(CC)c3ccccc3)c(=O)c2=O)CC1	0.9	3.8	97.7*	10.2	-0.1	10.6
Cc1nn(-c2ccccc2)c2sc(C(=O)NCc3ccc(F)cc3)cc12	·	·	·	7.7	·	·
CC(C)CC(=O)N1CCC(C(=O)NCC2COc3ccccc3O2)CC1 (centres undefined)	·	·	·	-2.3	·	·
COCCNC(=S)Nc1ccc2nc(N3CCCC3)cc(C)c2c1	0.9	-2.9	72.5	-0.6	0.5	12.1
FC(F)(F)c1cc(Cl)c2nc(-c3ccccc3)c(Cc3ccsc3)n2c1	·	·	·	7.0	0.0	·
O=C(NNc1ccccn1)C(=O)NNS(=O)(=O)c1ccc(F)cc1	-4.9	-7.6	99.2*	1.2	0.5	48.9
COc1ccc(CN2C[C@]3(C=C(C)Cn4c(=O)n(-c5ccccc5)c(=O)n43)N(C(=O)OCc3ccccc3)C2=NC(=O)c2ccccc2)c(OC)c1	·	·	·	10.8	·	·
COc1cccc(/C=N/n2c(C3CCCCC3)n[nH]c2=S)c1O	-3.7	13.4	91.9*	0.9	0.0	9.7
Cc1cccc(C)c1NC(=O)C/C(N)=N/O	-2.4	-12.0	-9.7	1.3	0.1	-20.6
COc1ccc2c(c1)CN1CN(Cc3ccccc3)S(=O)(=O)CC21 (centres undefined)	·	·	·	7.1	·	·
SMILES	APOBEC3A inh	APOBEC3G inh	ALR inh	rCAG RNA binder	aDG glyco act	PHOSPHO1 inh
CN1CCCC2(CCCN(Cc3nc(Cc4cccc(C(F)(F)F)c4)no3)C2)C1 (centres undefined)	-3.2	-4.8	-29.9	-8.4	2.0	44.0
Cc1ccccc1-c1nc(CS(=O)(=O)CC(=O)NCCCN2CCN(C)CC2)c(C)o1	2.6	-0.2	-4.4	-6.8	0.3	12.0
CC1CN(C(=O)COC(=O)c2ccc(NC(=O)CC#N)cc2)CC(C)O1 (centres undefined)	-4.9	6.7	98.6*	2.9	-0.4	47.9
CCn1c(CCc2ccccc2)n[nH]c1=S	-0.1	20.2	9.8	-1.6	0.0	-9.1
CN1CCCCC(NC(=O)c2cccs2)C1=O (centres undefined)	·	·	·	2.3	·	·
CCn1cnc2cc(NCc3cccc(OC)c3O)ccc21	-2.6	-5.5	94.4*	-3.9	0.7	-31.3
NNC(=S)Nc1ccc(S(=O)(=O)N2CCOCC2)cc1	4.9	0.9	98.5*	14.7	-0.1	-128.1
Cc1ccc(NC(=O)COC(=O)CN2CSCC2=O)cc1C	1.1	-0.3	98.3*	1.4	-0.3	-11.6
CCNC(=O)C1(C)CCN(C(=O)c2cccnc2SC)C1 (centres undefined)	·	·	·	2.5	1.3	·
O=C(NCc1cccnc1)c1ccc2sc([C@@H]3O[C@H](CO)[C@H](O)[C@H](O)[C@H]3O)nc2c1	·	·	·	2.5	-0.2	·
N#CCC[C@H]1CC[C@]2(CCCN(C(=O)c3ccno3)C2)O1	·	·	·	1.8	·	·
C[C@@H]1C=CCCO[C@]12C(=O)N(Cc1ccccc1C(F)(F)F)c1ccccc12	·	·	·	-3.7	·	·
Cc1nnc(SCC(=O)Nc2ccc(S(N)(=O)=O)cc2)n(N)c1=O	-0.4	-4.4	98.9*	1.5	-0.2	·
CC(C)Oc1ccc(S(=O)(=O)N2CCCCCC2)c2ccccc12	·	·	·	1.2	·	·
Cc1cc2nnc(SC3CCOC3=O)n2c2ccccc12 (centres undefined)	1.3	6.0	-5.3	0.7	0.2	74.0*
Nc1ccn([C@@H]2O[C@H](C(=O)N[C@H](Cc3ccccc3)C(=O)NCc3cccc4c3OCO4)[C@@H](O)[C@H]2O)c(=O)n1	·	·	·	0.7	·	·
CCOc1cc2[nH]c(=S)n(C3CCN(Cc4ccccc4)CC3)c(=O)c2cc1OCC	-1.2	-2.1	-2.1	-3.4	0.9	-7.5
O=C(NC1CCCCN(Cc2cccc(Cl)c2)C1=O)c1ccc(Cl)cc1Cl (centres undefined)	·	·	·	4.3	·	·
O=[N+]([O-])c1ccc2c(c1)CNc1ccccc1O2	-5.6	-6.9	99.1*	-0.5	-0.2	36.2
CSC1=Nc2ccccc2N=C(N2CCCC2)C1	·	·	·	1.6	·	·
O=C(O)CC12C[C@H]3C[C@@H](C1)CC(n1ncc(N4CCN(c5ccccc5)CC4)c(Cl)c1=O)(C3)C2	-5.0	-6.9	98.3*	8.0	-0.4	-6.2
O=C(Cc1ccccc1)NCC(=O)OCC(=O)c1ccccc1Cl	-2.4	-1.2	77.1*	-0.4	0.1	42.8
COc1ccc(C(=O)NCC2CCN(C(=O)C(=O)c3cccs3)CC2)cc1	·	·	·	1.4	·	·
Oc1cccc(/C=N/c2c(-c3ccco3)nc3ccccn23)c1	-6.0	-5.8	11.1	8.2	-0.3	7.2
COc1ccc(N2C(=O)c3[nH]nc(-c4ccccc4)c3C2c2ccc(Br)cc2)cc1 (centres undefined)	·	·	·	8.3	·	·
CN(C)c1ccc(/C=N/NC(=O)c2ccn(C)n2)cc1	-2.2	-1.4	94.3*	-4.4	0.0	34.2
CCCCc1ccc(-c2csc(/C(C#N)=C\c3ccco3)n2)cc1	-1.8	-2.9	84.0*	10.1	-0.5	18.6
